# Whole data set: some 4,100 sequences, median “RBNS R-value (6-mer enrichment in protein-bound RNA vs input library)” near 0.96, cut for the highest 2% near 2.4. Many of the other results were omitted from the sample, so the highest values are more common in it than they were.
# System: PyIESI-1 RRM domain (Plasmodium yoelii PY17X_0911200 aa 795-956, GST fusion)
# Experiment: RBNS R-value (6-mer enrichment in protein-bound RNA vs input library) (ratio); higher = stronger binding preference; the methods of the paper give 50 / 100 / 500 nM protein instead
# Description: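 RNA Bind-n-Seq: recombinant GST-tagged IESI-1 RRM domain was incubated at room temperature with a random 40-nt in vitro transcribed RNA library at 250, 500 or 1000 nM protein. Bound RNA was pulled down on glutathione beads and sequenced. R-value is the enrichment of each 6-mer in the bound RNA relative to the input library. Each 6-mer sits inside the random 40-mer context, not as an isolated oligo. Values are replicate 1 only.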
Sequence,RBNS R-value (protein concentration: 250 nM),RBNS R-value (protein concentration: 500 nM),RBNS R-value (protein concentration: 1000 nM)
GUGAAG,0.939,0.946,0.891
GGUUCG,0.887,0.904,0.88
UCAUUU,0.748,0.785,0.825
ACGAUA,1.21,1.3,1.37
GAUUAG,2.44,2.41,2.5
GGUAGU,0.858,0.895,0.812
CUCUGA,1.97,1.91,1.94
GAUAGC,2.53,2.39,2.48
GAUGUG,3.46,3.14,3.14
UAUUGA,1.66,1.61,1.65
AUGAUA,4.79,4.63,5.14
UGAUGU,7,6.29,6.39
AAUGAC,1.19,1.23,1.25
AGCCUG,1.33,1.33,1.36
CUCACG,0.951,0.969,0.993
AGAUAC,1.02,1.09,1.09
GAUCUA,1.19,1.23,1.27
ACUGAG,1.18,1.19,1.13
CUGCAU,0.892,0.929,0.917
UGCUCA,0.956,0.977,1

Sequence,RBNS R-value (protein concentration: 250 nM),RBNS R-value (protein concentration: 500 nM),RBNS R-value (protein concentration: 1000 nM)
CACACU,0.829,0.834,0.839
CUUGAA,1.18,1.17,1.15
GAUUAA,2.47,2.37,2.56
CAGCGU,0.779,0.809,0.78
UUCGAU,1.93,1.95,2.08
ACCUCG,1.08,1.06,1.06
CGGGUA,0.923,0.929,0.9
GAUAGA,1.92,1.93,2
AUAUAA,0.522,0.55,0.539
AAUUUC,1.1,1.11,1.15
AACCUG,1.37,1.36,1.38
CAUGUG,1.02,1.04,1.03
GAUGGC,3.56,3.12,3.1
UAGGAG,0.934,0.936,0.887
UCUGAU,4.51,4.2,4.42
GGGUGU,0.909,0.99,0.941
GUGAGA,1.03,1.06,0.984
AUUUGG,1.56,1.52,1.53
GCCAGU,0.86,0.901,0.892
UCAGAC,0.883,0.894,0.893

Sequence,RBNS R-value (protein concentration: 250 nM),RBNS R-value (protein concentration: 500 nM),RBNS R-value (protein concentration: 1000 nM)
CAUUUC,0.888,0.94,1
GUGAAA,0.997,0.961,0.925
CAAUCG,0.873,0.879,0.886
GAUUAC,2.72,2.65,2.82
GAUGUC,2.55,2.44,2.5
CAUUUG,1.31,1.35,1.38
CAUUUU,0.849,0.886,0.903
GGGAUG,1.3,1.28,1.27
UAUGAA,0.826,0.838,0.811
GCGAUC,1.09,1.12,1.13
AUUGAC,1.45,1.46,1.49
GUGGCC,0.987,0.981,0.976
GGAUUG,1.22,1.22,1.15
GGGUUU,0.955,0.992,0.97
CAUUCG,1.01,1.05,1.07
GGUGAU,2.66,2.69,2.75
GAUGUA,2.51,2.41,2.52
AGCUGA,1.72,1.68,1.68
GAUUCA,2.85,2.7,2.92
CCGGCG,1.06,1.09,1.08

# Source: the supplement of paper PMC13392028
